{"source": "PubChem BioAssay (NCATS)", "note": "Inconclusive results are not listed. Entries that show only a call come without a potency. Active and inactive are the calls of the source. Calls come from the whole dose curve; as a rule, active = well fitted activation curve with a large enough effect; inconclusive = small, poorly fitted or top-dose-only effect; inactive = no such curve, though single readings can be large or run the other way.", "data": [{"molecular_target": "Arylsulfatase A (Homo sapiens) (UniProt P15289)", "sequence (P15289 whole entry, looked up)": "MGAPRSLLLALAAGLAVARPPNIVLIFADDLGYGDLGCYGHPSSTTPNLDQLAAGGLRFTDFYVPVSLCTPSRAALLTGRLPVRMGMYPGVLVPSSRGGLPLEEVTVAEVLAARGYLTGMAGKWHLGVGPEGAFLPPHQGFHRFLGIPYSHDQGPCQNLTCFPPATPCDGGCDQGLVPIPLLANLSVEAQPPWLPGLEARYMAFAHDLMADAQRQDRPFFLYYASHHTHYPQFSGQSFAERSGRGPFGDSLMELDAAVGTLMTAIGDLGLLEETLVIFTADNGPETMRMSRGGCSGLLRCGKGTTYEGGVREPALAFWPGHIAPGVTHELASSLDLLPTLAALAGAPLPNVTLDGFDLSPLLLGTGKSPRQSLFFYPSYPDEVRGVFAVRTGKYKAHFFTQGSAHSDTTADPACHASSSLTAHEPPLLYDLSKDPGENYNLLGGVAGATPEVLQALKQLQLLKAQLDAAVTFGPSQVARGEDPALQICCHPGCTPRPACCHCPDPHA", "experiment": "qHTS screen for enhancers of Arylsulfatase A (ASA1): LOPAC Validation Assay (AID 720538)", "settings": "ASA enzyme activity, LOPAC qHTS enhancer assay; series mostly up to 57.5 µM", "from_the_text": "Lysosomal storage diseases (LSDs) are caused by genetic mutations in genes encoding proteins important for normal lysosomal function. In affected patients, symptoms are usually not manifested unless the mutations result in more than 90% reduction of enzymatic activity of a specific lysosomal enzyme. […] Small molecules could function as enzyme enhancement agents by binding to and stabilizing mutant misfolded proteins in the endoplasmic reticulum (ER), allowing them to evade the ER associated degradation (ERAD), and eventually reach the lysosome. Moreover, small molecules is hypothesized to be able to enhance the residual activity of deficient lysosomal enzyme by either interacting directly with the mutant enzyme or indirectly by acting in different cellular pathways; resulting to increased levels of the mutant and partially functional protein in the lysosomal compartment.\nA cell based assay in 1536 well plate format was developed to evaluate activity of the lysosomal sulfatase ASA1 enzyme. ASA1 is deficient in metachromatic leukodystrophy (MLD), an LSD characterized by progressive neurodegeneration for which specific treatment is not available. Compounds that are active may therefore have some therapeutic application for this disease. This assay was used to validate the ASA1 qHTS using the Sigma LOPAC library. In this assay increase in signal = enhanced ASA1 activity. Activation is the desired outcome for this assay.\nNIH Chemical Genomics Center [NCGC]\nNIH Molecular Libraries Probe Centers Network [MLPCN]\nAssay Submitter (PI): Gustavo Maegawa, Johns Hopkins University School of Medicine\n[2] Gieselmann V, et al. Acta Paediatr Suppl. 2008; 97: 15-21\nFour microliter (~8,000 cells/well) of SV40-transformed skin fibroblasts from an MLD patient (ASA-I179S) were seeded into a 1,536 solid white plate. Cells were left to adhere for 6 hrs, followed by addition of 23 nL of compounds. Cells were incubated with compounds for 48h at 37 degree C and 5% CO2. Four microliter of 1 mM pNCS substrate/lysis buffer (0.5mM pNCS final concentration) was added and incubated for 14h at room temperature. To stop the reaction, […] of 5 N of NaOH (1N NaOH final concentration) was then added and fluorescence was measured using the ViewLux plate reader (Ex=525 nm; Em=598 nm).", "values": [{"molecule": "Cc1ccc(O)c(N=Nc2ccccc2)n1", "Potency": "inactive"}, {"molecule": "OCC1O[C@H](O)C(Cl)C(O)C1O", "note": "(stereo not given in full)", "Potency": "inactive"}, {"molecule": "O=P(O)(O)C(Cl)(Cl)P(=O)(O)O", "Potency": "inactive"}, {"molecule": "Cc1ccccc1CNc1ncnc2c1ncn2C1OC(CO)C(O)C1O", "note": "(stereo not given)", "Potency": "inactive"}, {"molecule": "CCCCCCCCCCCCCCCCCC(=O)OC(CC(=O)O)C[N+](C)(C)C", "note": "(stereo not given)", "Potency": "inactive"}, {"molecule": "O=c1[nH]c2cc(Cl)c(Cl)cc2[nH]c1=O", "Potency": "inactive"}, {"molecule": "C[C@@H](NC(=O)/C(C#N)=C/c1ccc(O)c(O)c1)c1ccccc1", "Potency": "inactive"}, {"molecule": "CCCCCCCCCCCCCCCC(=O)NCC(COP(=O)([O-])OCC[N+](C)(C)C)OCC", "note": "(stereo not given)", "Potency": "inactive"}, {"molecule": "O=C(O)CC1CCCc2ccccc2C1O", "note": "(stereo not given)", "Potency": "inactive"}, {"molecule": "N=C(N)SCCc1ccc(CCSC(=N)N)cc1", "Potency": "inactive"}, {"molecule": "CC(C)Cc1ccc([C@H](C)C(=O)O)cc1", "Potency": "inactive"}, {"molecule": "CC(C)NC[C@H](O)COc1cccc2[nH]ccc12", "Potency": "inactive"}, {"molecule": "COc1cccc(OC)c1OCCNCC1COc2ccccc2O1", "note": "(stereo not given)", "Potency": "inactive"}, {"molecule": "CC(C)NC[C@@H](O)c1ccc(O)c(O)c1", "Potency": "inactive"}, {"molecule": "Nc1nc(Cl)nc2c1ncn2[C@@H]1O[C@H](CO)[C@@H](O)[C@H]1O", "Potency": "inactive"}, {"molecule": "OC[C@H]1O[C@@H](n2cnc3c(NC4CCCCC4)ncnc32)[C@H](O)[C@@H]1O", "Potency": "inactive"}, {"molecule": "CC1(C)CCC=[N+]1[O-]", "Potency": "inactive"}, {"molecule": "CC[C@@H](C)[C@H]1O[C@]2(CC[C@H]1C)C[C@@H]1C[C@@H](CC=C(C)[C@@H](O[C@H]3C[C@H](OC)[C@@H](O[C@H]4C[C@H](OC)[C@@H](O)[C@H](C)O4)[C@H](C)O3)[C@@H](C)C=CC=C3CO[C@@H]4[C@H](O)C(C)=C[C@@H](C(=O)O1)[C@]34O)O2", "Potency": "inactive"}, {"molecule": "Cc1nc2sccn2c(=O)c1CCN1CCC(=C(c2ccccc2)c2ccc(F)cc2)CC1", "Potency": "inactive"}, {"molecule": "C[N+](C)(C)CCOP(=O)(O)OP(=O)([O-])OC[C@H]1O[C@@H](n2ccc(N)nc2=O)[C@H](O)[C@@H]1O", "Potency": "inactive"}, {"molecule": "O=C1/C(=C/c2ccsc2)CC/C1=C\\c1cccs1", "Potency": "inactive"}, {"molecule": "CCCCCC(O)c1cccc(OCc2ccc3ccccc3n2)c1", "note": "(stereo not given)", "Potency": "inactive"}, {"molecule": "C[N+](C)(C)CC(=O)[O-]", "Potency": "inactive"}, {"molecule": "N[C@@H](CC(=O)O)C(=O)O", "Potency": "inactive"}, {"molecule": "CSc1ccccc1N1CCN(CCCCCC(=O)NC2CCCc3ccccc32)CC1", "note": "(stereo not given)", "Potency": "inactive"}, {"molecule": "COc1cc2nc(N3CCN(C(=O)OCc4ccccc4)C(C(=O)NC(C)(C)C)C3)nc(N)c2cc1OC", "note": "(stereo not given)", "Potency": "inactive"}, {"molecule": "COc1ccc2c(c1)CCC1C2CC[C@@]2(C)C1CC[C@@H]2NCCCCCCN1C(=O)CCC1=O", "note": "(stereo not given in full)", "Potency": "inactive"}, {"molecule": "O=c1[nH]c2cc(C(F)(F)F)ccc2n1-c1cc(C(F)(F)F)ccc1O", "Potency": "inactive"}, {"molecule": "N#C/C(=C\\c1ccc(O)c(O)c1)C(=O)NCCCc1ccccc1", "Potency": "inactive"}, {"molecule": "CN1CCc2cccc3c2C1Cc1ccc(O)c(O)c1-3", "note": "(stereo not given)", "Potency": "inactive"}, {"molecule": "CN(C)C(N)=NCCC[C@H](N)C(=O)O", "Potency": "inactive"}, {"molecule": "COc1cc(SC)ccc1C(=O)N1CCC(Cc2ccccc2)CC1", "Potency": "inactive"}, {"molecule": "Nc1nc(Cl)nc2c1ncn2[C@@H]1O[C@H](COP(=O)(O)OP(=O)(O)OP(=O)(O)O)[C@@H](O)[C@H]1O", "Potency": "inactive"}, {"molecule": "NC(=O)C1=CN(C2OC(COP(=O)(O)OP(=O)(O)OC[C@H]3O[C@@H](n4cnc5c(N)ncnc54)[C@H](OP(=O)(O)O)[C@@H]3O)C(O)C2O)C=CC1", "note": "(stereo not given in full)", "Potency": "inactive"}, {"molecule": "CN1CCc2ccccc2Cc2[nH]c3ccccc3c2CC1", "Potency": "inactive"}, {"molecule": "C[C@@H](CN1CCC(Cc2ccccc2)CC1)[C@@H](O)c1ccc(O)cc1", "Potency": "inactive"}, {"molecule": "Cc1cc(NC2CCCCC2)nc(-n2nc(C)cc2C)n1", "Potency": "inactive"}, {"molecule": "CCN(CC)c1ncnc2c1ncn2[C@@H]1O[C@H](COP(=O)(O)OP(=O)(O)C(Br)(Br)P(=O)(O)O)[C@@H](O)[C@H]1O", "Potency": "inactive"}, {"molecule": "Cc1ccc(S(=O)(=O)/C=C/C#N)cc1", "Potency": "inactive"}, {"molecule": "CCCCCCCCCCCCCCCCCC(=O)NCC(COP(=O)([O-])OCC[N+](C)(C)C)OCC", "note": "(stereo not given)", "Potency": "inactive"}]}]}
